Among all 400,000 compounds or so, about 2,100 (0.53%) were called active. Roughly 14% stayed inconclusive and do not appear here. How the calls were made is not given here. The sample as a whole holds a higher share of actives than the screen did.

In the assay the target is Ataxin-2 (Homo sapiens) (UniProt Q99700). Kind of assay: qHTS for Inhibitors of ATXN expression. The format is functional.
Chain of Ataxin-2 (Homo sapiens) (Q99700 whole entry): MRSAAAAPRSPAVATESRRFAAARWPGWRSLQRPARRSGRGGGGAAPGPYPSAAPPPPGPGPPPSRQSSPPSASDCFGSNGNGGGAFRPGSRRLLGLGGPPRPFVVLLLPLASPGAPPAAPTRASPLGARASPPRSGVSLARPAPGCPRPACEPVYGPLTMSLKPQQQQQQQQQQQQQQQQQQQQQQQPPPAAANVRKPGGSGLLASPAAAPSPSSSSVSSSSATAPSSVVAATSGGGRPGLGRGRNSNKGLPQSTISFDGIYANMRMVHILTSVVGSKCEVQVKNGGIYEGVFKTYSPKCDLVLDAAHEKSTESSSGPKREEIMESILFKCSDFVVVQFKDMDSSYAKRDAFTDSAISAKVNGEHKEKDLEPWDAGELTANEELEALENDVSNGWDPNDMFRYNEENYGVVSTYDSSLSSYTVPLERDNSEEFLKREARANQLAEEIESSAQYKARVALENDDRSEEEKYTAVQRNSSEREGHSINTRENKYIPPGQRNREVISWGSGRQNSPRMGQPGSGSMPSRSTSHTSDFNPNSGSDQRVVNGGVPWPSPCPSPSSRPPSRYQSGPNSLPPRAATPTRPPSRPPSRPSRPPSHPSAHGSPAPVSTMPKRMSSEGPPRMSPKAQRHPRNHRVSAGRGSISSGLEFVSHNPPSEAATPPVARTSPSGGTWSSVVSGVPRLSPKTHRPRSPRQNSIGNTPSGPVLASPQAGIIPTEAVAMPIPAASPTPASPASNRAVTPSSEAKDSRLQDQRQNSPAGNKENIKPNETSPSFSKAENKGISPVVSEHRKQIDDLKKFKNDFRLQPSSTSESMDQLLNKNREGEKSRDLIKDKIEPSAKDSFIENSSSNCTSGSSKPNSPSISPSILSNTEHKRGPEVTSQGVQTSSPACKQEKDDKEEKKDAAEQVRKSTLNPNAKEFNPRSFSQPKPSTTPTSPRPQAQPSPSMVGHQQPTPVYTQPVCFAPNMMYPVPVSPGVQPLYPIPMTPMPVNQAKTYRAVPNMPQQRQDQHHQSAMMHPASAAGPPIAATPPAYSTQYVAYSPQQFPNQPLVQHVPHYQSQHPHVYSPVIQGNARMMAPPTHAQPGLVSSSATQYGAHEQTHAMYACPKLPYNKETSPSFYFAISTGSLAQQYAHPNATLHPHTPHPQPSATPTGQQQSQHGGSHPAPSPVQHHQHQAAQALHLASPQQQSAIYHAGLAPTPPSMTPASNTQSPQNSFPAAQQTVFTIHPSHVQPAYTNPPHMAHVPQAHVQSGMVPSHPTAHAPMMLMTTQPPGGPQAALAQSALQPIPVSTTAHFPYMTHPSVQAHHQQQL
In the case of `COC(=O)c1c(NC(=S)NC(=O)c2ccco2)sc2c1CCCC2`, the Potency entry was “inactive”.

Regarding `COc1ccc(CN2CCCC(C(=O)N3CCCCC3)C2)cc1` (centres undefined), the Potency entry is “inactive”.

`C=CCS(=O)(=O)c1nc2ccccc2s1`: the Potency was 35.5 µM (active).

`CCOC(=O)CCS(=O)(=O)c1nc(-c2ccccc2)cc(C(F)(F)F)n1`: the Potency was 31.6 µM (active).

For `COc1ccc(Cn2c(C(=O)O)c(CNCc3ccc(C)o3)c3ccc(C)cc32)cc1`, the Potency was 17.8 µM (active).

Consider `Cc1ccc(SSc2cc(C)ccc2N)c(N)c1`, for which the Potency is 17.8 µM (active).

`c1ccc(N=NC2=NN(c3ccccc3)CS2)cc1`: the Potency is 7.08 µM (active).

For the compound `COc1ccc(N2C3=C(C(=O)CC(C)(C)C3)C(c3ccccc3OC)C3=C2CC(C)(C)CC3=O)cc1`, the Potency result is “inactive”.

Take `Cc1ccccc1CNc1ccc(C(CC(N)=O)NC(=O)c2ccc(Br)cc2)cc1[N+](=O)[O-]` (centres undefined): the Potency was 39.8 µM (active).

Consider `CCN1/C(=C/c2ccc3cc(C)ccc3[n+]2CC)Sc2cc(C)ccc21`, for which the Potency was 10.6 µM (active).

For `CCN(CC)Cc1cc(O)c(CN(CC)CC)cc1O`, the Potency result was “inactive”.

On to `Clc1nc(N2CCOCC2)ncc1Br`, for which the Potency entry was “inactive”.

As to `O=S(=O)([N-]c1nc2ccccc2nc1-[n+]1ccn(Cc2ccccc2)c1)c1ccccc1`, the Potency result is “inactive”.

Regarding `OC[C@@H]1[C@@H](c2ccccc2)C(c2ccc(F)cc2)=NN1c1ccccc1`, the Potency result was “inactive”.

`O=C(COC(=O)c1c2c(nc3ccccc13)/C(=C\c1ccco1)CC2)NC1CCCC1`: the Potency entry was “inactive”.

As to `Cc1sc2nc(-c3ccccn3)nc(O)c2c1-c1ccccc1`, the Potency entry was “inactive”.

With `CCOC(=O)c1cc2c(OC)c(OC)ccc2c2ncc(C#N)c(O)c12`, the Potency result is “inactive”.

With `CC(C)(C)OC[C@H](NC(=O)c1[nH]cnc1C(=O)Nc1ccccc1F)C(=O)OC(C)(C)C`, the Potency is 35.5 µM (active).

`COc1cccc2sc3ccc(NCc4ccc5c(c4)OCO5)cc3c(=O)c12`: the Potency entry is “inactive”.

Turning to `Cc1ccc(C(=O)NCC(=O)N/N=C/c2cccs2)cc1[N+](=O)[O-]`, the Potency entry is “inactive”.

On to `CCc1c(C)c2cc3c(c(C)c2oc1=O)OCN(CCc1ccccc1F)C3`, for which the Potency entry was “inactive”.

For the compound `N#Cc1cc2c(nc1SCC(=O)Nc1nccs1)CCCCC2`, the Potency entry was “inactive”.

Take `Cc1ccc(-n2c3nc(=O)n(C)c(=O)c-3cc3ccccc32)cc1`: the Potency entry is “inactive”.

Take `Clc1ccc2[nH]c3c(c2c1)CNCC3`: the Potency entry is “inactive”.

With `Cc1ccc(C(=O)NNC(=O)c2cc3ccccc3cc2O)cc1`, the Potency result is “inactive”.

In the case of `O=C1[C@H]2C(c3ccccc3)=NN(c3ccccc3)[C@H]2C(=O)N1c1ccccc1`, the Potency entry was “inactive”.

For `CCN(CC)c1ccc2cc(C(=O)NNC(=O)c3ccc(S(=O)(=O)N4CCCCC4)cc3)c(=O)oc2c1`, the Potency result is “inactive”.

With `Cc1ccc(S(=O)(=O)N2CCOCC2)cc1NC(=O)COC(=O)/C=C/c1ccco1`, the Potency entry is “inactive”.

As for `COCCNC(=O)/C(C#N)=C1\N=C(NC(=O)c2ccco2)c2ccccc21`, the Potency entry is “inactive”.

In the case of `Oc1ccc(C2C=C(c3ccc(F)cc3)Nc3ncnn32)cc1` (centres undefined), the Potency result was “inactive”.

With `CCc1cc2c(COC(=O)c3cc(S(=O)(=O)N4CCOCC4)ccc3F)cc(=O)oc2cc1O`, the Potency entry is “inactive”.

For `COc1ccccc1-c1nnc(Sc2nc([N+](=O)[O-])nn2C)o1`, the Potency is 11.2 µM (active).

For `CN(C)CCCN(C(=O)C1COc2ccccc2O1)c1nc2ccc(F)cc2s1` (centres undefined), the Potency entry was “inactive”.

Take `CCOC(=O)c1cnc(-n2nc(C)cc2C)nc1Nc1ccc(O)cc1`: the Potency result was “inactive”.

In the case of `O=C(Cc1cc(=O)oc2cc(O)ccc12)NC(Cc1ccc(Cl)cc1)C(=O)O` (centres undefined), the Potency entry is “inactive”.

`CS(=O)(=O)c1ccc([S+]([O-])CC(=O)OCc2ccccc2)c([N+](=O)[O-])c1` (centres undefined): the Potency is 26.7 µM (active).

On to `O=C(NCc1nnc(S)n1-c1cccc(C(F)(F)F)c1)c1ccc(S(=O)(=O)N2CCCCC2)cc1`, for which the Potency entry was “inactive”.

As to `CN1CCN(C(=O)c2ccc(C(F)(F)F)cc2)CC1`, the Potency entry is “inactive”.

In the case of `CC(C)(C)c1ccc(C(=O)NNc2ncccc2-n2cccc2)cc1`, the Potency result was “inactive”.

As to `O=[N+]([O-])c1ccc(/C=N/n2cnc3ccccc32)s1`, the Potency was 22.4 µM (active).

`O=C(NCC1CCCCC1)c1ccc(Cl)c(S(=O)(=O)N2CCOCC2)c1`: the Potency result was “inactive”.

For the compound `C[C@H](CO)N1C[C@H](C)[C@@H](CN(C)C(=O)Nc2ccc(C(F)(F)F)cc2)Oc2c(NC(=O)Nc3ccccc3)cccc2C1=O`, the Potency was 25.1 µM (active).

On to `CCc1cc2c(CN3CCN(Cc4ccccc4)CC3)cc(=O)oc2cc1O`, for which the Potency result was “inactive”.

`O=C(NCCCN1CCCC1=O)C1CCN(S(=O)(=O)c2ccccc2)CC1`: the Potency result was “inactive”.

As to `CC(=O)NS(=O)(=O)c1ccc(N2C(=O)CC(Sc3nccc(C)n3)C2=O)cc1` (centres undefined), the Potency entry is “inactive”.

Turning to `O=C(OCc1nc(O)c2c(-c3ccccc3)csc2n1)c1cc(Cl)ccc1[N+](=O)[O-]`, the Potency entry is “inactive”.

In the case of `O=S(=O)(NN=C(NS(=O)(=O)c1ccccc1)c1ccccc1)c1ccccc1`, the Potency entry is “inactive”.

As to `CC(=O)Nc1ccc(NC(=O)COC(=O)c2ccccn2)cc1`, the Potency entry is “inactive”.

Consider `Cc1cc(OC(C)C(=O)NC2CC(C)(C)NC(C)(C)C2)c2c(C)c(C)c(=O)oc2c1` (centres undefined), for which the Potency entry is “inactive”.

Take `Cc1ccc(Cn2c(CN3CCC(C(=O)NCc4cccnc4)CC3)cc3ccccc32)cc1`: the Potency was 35.5 µM (active).

Regarding `COCCCN=C(S)Nc1ccc2nc(N3CCOCC3)cc(C)c2c1`, the Potency result was “inactive”.

Take `CCCSc1nc2c(c(=O)[nH]c(=O)n2C)n1Cc1ccccc1`: the Potency entry was “inactive”.

On to `CCOc1ccc(NC(=O)Cc2cccc3ccccc23)c([N+](=O)[O-])c1`, for which the Potency entry is “inactive”.

As for `O=C(c1ccc(S(=O)(=O)N2CCCCC2)cc1)N1CCc2ccccc2C1`, the Potency result is “inactive”.

As for `CN(C)CCN(Cc1cc2cc3c(cc2nc1O)OCO3)C(S)=NCC1CCCO1` (centres undefined), the Potency entry was “inactive”.

Turning to `COc1cccc(OC)c1C(=O)Nc1ccc(Br)c(C(=O)c2ccccc2)c1`, the Potency entry is “inactive”.

Take `COc1ccc(C(CCN2CCCC(C)C2)c2c(OC)cc(OC)c3c(-c4ccccc4)cc(=O)oc23)cc1` (centres undefined): the Potency was 31.6 µM (active).

For `Cc1ccc(NC(=O)/C(C#N)=C/c2cc(C)n(-c3ccc(Br)cc3)c2C)cc1C`, the Potency was 35.5 µM (active).

With `COc1ccc(-c2c(C)c3ccc(O)c(CN4CCCC(C)C4)c3oc2=O)cc1OC` (centres undefined), the Potency entry is “inactive”.

For `CCOC(=O)C1CCN(C(c2ccc(OC)c(OC)c2)c2sc3nc(C)nn3c2O)CC1` (centres undefined), the Potency result is “inactive”.

As to `C/C(=N/NC(=O)c1ccncc1)c1cc2ccc(O)cc2oc1=O`, the Potency entry was “inactive”.

Turning to `Cc1ccccc1CNC(=O)c1ccccc1NS(C)(=O)=O`, the Potency result was “inactive”.

`COCCNS(=O)(=O)c1ccc2c3c(cccc13)C(=O)N2C`: the Potency result is “inactive”.

For `COc1ccc(CN2COc3ccc4c(C)cc(=O)oc4c3C2)cc1`, the Potency entry is “inactive”.

For `O=S(=O)(O)c1cccc(N=Nc2c(O)ccc3ccccc23)c1`, the Potency is 39.8 µM (active).

Turning to `Cc1ccc(S(=O)(=O)c2cc3ccc(O)cc3oc2=O)cc1C`, the Potency result is “inactive”.

On to `Cc1ccc(NC(=O)Cn2c(O)c(N=NC(=O)c3cc4ccccc4cc3O)c3ccccc32)cc1`, for which the Potency was 8.91 µM (active).

`COc1cccc(Cn2cccc(NC(=O)Nc3ccccc3C)c2=O)c1`: the Potency result is “inactive”.

`Cc1c(Br)c(C(F)(F)F)nn1CC(=O)NCc1ccco1`: the Potency entry is “inactive”.

Regarding `Cc1cc(/C=N/NC(=O)Cn2c3ccccc3c(=O)c3ccccc32)c(C)n1-c1ccc(Cl)cc1`, the Potency entry was “inactive”.

On to `COc1ccc(NC(=O)c2ccc(S(=O)(=O)N3CC(C)CC(C)C3)cc2)cc1S(N)(=O)=O` (centres undefined), for which the Potency entry is “inactive”.

Take `C=CCN1C(=O)/C(=C2\C(=O)Nc3ccccc32)S/C1=N/c1ccc(O)cc1`: the Potency was 31.6 µM (active).

On to `Cc1cccc(C2=NN(c3ccccc3)[C@@H](C(=O)N3CCOC3=O)[C@@H]2c2ccc(F)cc2)c1`, for which the Potency entry is “inactive”.

For the compound `COc1ccc(-c2nc3ccc(C)cn3c2CC(C)(C)C)cc1OC`, the Potency is 12.6 µM (active).

For the origin of these results see ChEMBL document CHEMBL1201862, “PubChem BioAssay data set” (2004).
